NLRP3 yeast inh: blocks the NALP3 inflammasome reconstituted in yeast; AID 2825; Yeast reconstituted NLRP3/ASC/caspase-1, beta-gal luminescence, 24 h; inhibition, % at 10 µM; actives 0.39% (n = 330,000);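 active = inhibition of 50% or more; inactive = inhibition below 50%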;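 also: plate controls were induced DMSO wells for no effect and uninduced yeast grown without galactose for full effect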
tim23-1 inh: tim23-1 yeast growth inhibition; AID 463212; S. cerevisiae tim23-1 growth, BacTiter-Glo luminescence, 24 h; actives 1.3% (n = 330,000); inhibition, % at 20 µM;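 active = growth inhibition of the mutant yeast at or above 50%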;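 also: temperature-sensitive mutant grown at 25 °C; plate controls were DMSO-treated mutant yeast for no effect and medium wells lacking yeast for full effect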
SKKanGAS inh: inhibitors of SKKanGAS S. pyogenes growth in kanamycin (SK-promoter or general growth effect); BacTiter-Glo, 6 h; inhibition, % at 7.5 µM; actives 1.3% (n = 300,000); AID 1662;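 active = mean replicate score, as percent of positive control median, at least 50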;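 also: strain carries kanamycin resistance gene driven by streptokinase promoter and grows in 40 µg/ml kanamycin; loss of luminescence reflects streptokinase promoter inhibition or plain growth inhibition; 0% = median of DMSO wells and 100% = positive control at its reference dose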
tim10-1 inh: inhibits growth of tim10-1 mutant yeast; actives 2.2% (n = 330,000); S. cerevisiae tim10-1 ts strain growth, BacTiter-Glo, 24 h; AID 463190; inhibition, % at 20 µM;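 active = inhibition of at least 40%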;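 also: mutant grown at 25 °C; 0% = DMSO wells with yeast and 100% = wells holding no yeast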
TIM10 inh: inhibits growth of TIM10 yeast strain. S. cerevisiae TIM10 strain growth, BacTiter-Glo luminescence, 24 h. inhibition, % at 10 µM. actives 1.4% (n = 330,000);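 active = inhibition of 40% or more at the single tested concentration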;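 also: wild-type TIM10 isogenic control strain grown at permissive 25 °C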
tim10 confirm: TIM10 yeast growth inhibition, confirmed. shares compounds with TIM10 inh. S. cerevisiae tim10 strain growth, BacTiter-Glo luminescence, 24 h. inhibition, % at 10 µM. actives 63% (n = 4,600). AID 463215;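 active = inhibition of yeast growth at or above a set limit in either of two replicates at 10 µM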;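 also: this counterscreen used the strain with wild-type TIM10; 0% = yeast with DMSO and 100% = medium wells lacking yeast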
tim23-1 conf: confirmation of tim23-1 mutant yeast growth inhibitors; shares compounds with tim23-1 inh; inhibition, % at 20 µM; AID 463218; actives 83% (n = 4,400); S. cerevisiae tim23-1 growth, BacTiter-Glo luminescence, 24 h;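 active = inhibition above about 39% in either of two replicate wells at 20 µM, limit read from the data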;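 also: temperature-sensitive tim23-1 mutant grown at 25 °C; 0% = DMSO wells with yeast and 100% = medium wells without yeast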
Starred values were filed as active, the others as inactive; . = no result shown. Shown are actives, neighbours in structure and some others; about 4.6% of the full set was active somewhere.

SMILES | NLRP3 yeast inh | tim23-1 inh | SKKanGAS inh | tim10-1 inh | TIM10 inh | tim10 confirm | tim23-1 conf
CCOc1ccc(/C=N/n2c(C3CCCCC3)n[nH]c2=S)cc1 | 24 | 74* | 17 | 28 | 37 | . | 21
COc1ccc(NC(=O)c2ccc3c(c2)N(C)CCS3)cc1 | 31 | 9 | -10 | 4 | -6 | . | .
O=C(/C=C/c1ccccc1Cl)c1cccnc1 | -14 | 15 | 9 | 29 | 4 | . | .
NC(=O)Oc1cccc(OC(N)=O)c1 | 4 | 6 | -4 | -2 | -1 | . | .
O=C(Nc1nccs1)c1ccc2ccccc2c1 | 47 | 54* | 22 | -27 | 46* | 52* | 63*
CCOC(=O)C1=C(COC(=O)C(CC)c2ccccc2)NC(=O)NC1C (centres undefined) | 3 | 10 | . | -6 | -10 | . | .
CN(Cc1ccccc1)C(=C(Cl)Cl)C(=C1NCCN1)[N+](=O)[O-] | 4 | 0 | -11 | -12 | -8 | . | .
OC[C@@H]1[C@@H](c2ccccc2)C(c2cccc(Cl)c2)=NN1c1ccccc1 | . | 52* | . | 26 | 5 | . | 47*
COc1ccc(C(=O)COC(=O)CN2C(=O)C3C4CCC(C4)C3C2=O)cc1 (centres undefined) | 6 | -1 | -4 | -4 | 0 | . | .
CCN1C(=O)/C(=C\c2ccc(-c3cccc(C(=O)OC)c3)o2)SC1=Nc1ccc(C(=O)O)cc1 | 9 | -12 | 46 | 7 | 0 | . | .
CCC(c1nnc(SC(C)C(=O)NC2CC2)n1-c1ccc(OC)cc1)N(C)C (centres undefined) | 23 | 2 | . | -1 | -1 | . | .
O=C(Nc1cccc(Cl)c1)N1CCCC1 | 34 | 51* | 4 | 36 | 47* | 27 | 73*
O=C(N/N=C/c1c(O)ccc2ccccc12)c1cccc(C(F)(F)F)c1 | -5 | 56* | 120* | 30 | 43* | 13 | 44*
CO/C(N)=C(\C#N)N=Cc1ccccc1Cl | 6 | 52* | 2 | 23 | 47* | 11 | 64*
COc1ccc(CNC(=O)C2Cc3cc(S(=O)(=O)N4CCCC4)ccc3N2C(C)=O)c(OC)c1 (centres undefined) | 2 | 7 | 6 | 1 | 4 | . | .
O=C(Nc1cccc(-c2csc(Nc3ccccc3)n2)c1)c1ccccc1 | 28 | 54* | 41 | 33 | 48* | 44* | 46*
O=C(Nc1ccc(N2CCOCC2)nc1)c1cccs1 | 18 | 50* | -2 | 26 | 55* | 43* | 68*
COc1ccc2[nH]c3c(c2c1)CCNC3C1CC=C(C)CC1 (centres undefined) | 35 | -14 | -3 | -23 | -12 | . | .
CCCCCn1c(CNC(=O)c2cccs2)nc2ccccc21 | 18 | 33 | 6 | 37 | 32 | . | .
CCOC(=O)c1sc(NC(=O)c2sccc2C)cc1C | 34 | 50* | 3 | 39 | 74* | 62* | 71*
Cc1cc(C)cc(OCC(=O)OCC(=O)Nc2cc(C)nn2-c2ccccc2)c1 | 12 | -6 | . | 4 | 83* | 4 | .
COC(=O)c1ccc(CNC(=O)COC(=O)/C=C/c2cc(OC)c(OC)c(OC)c2)cc1 | 7 | 1 | . | -1 | -6 | . | .
S=c1[nH]nc(-c2ccccc2)n1Cc1ccccc1 | 18 | 7 | 1 | 39 | 29 | . | .
O=C(Nc1ccc2oc(-c3ccccc3)nc2c1)c1cccs1 | 49 | 53* | 3 | 23 | 73* | -1 | 76*
CCOc1cc(Br)c(Br)c(C=Nc2ccc(NC(C)=O)cc2)c1O | 10 | 76* | -2 | -6 | 71* | 90* | -61
SMILES | NLRP3 yeast inh | tim23-1 inh | SKKanGAS inh | tim10-1 inh | TIM10 inh | tim10 confirm | tim23-1 conf
CCC(=O)N1CCN(c2ccc(NC(=O)c3ccc([N+](=O)[O-])o3)cc2Cl)CC1 | . | . | 18 | . | . | . | .
COc1ccccc1-c1ccc(Nc2cccc(C(F)(F)F)c2)nn1 | 3 | -5 | -11 | 8 | -8 | . | .
Cc1cc(N)n2nc(C)c(-c3ccccc3)c2n1 | . | . | 13 | . | . | . | .
Oc1c(Cl)cc(Cl)cc1CNc1nccs1 | 21 | 51* | 4 | -19 | 9 | . | 52*
CCOC(=O)c1sc2ccccc2c1OC(=O)c1ccccc1OC | 4 | 54* | 8 | 35 | 49* | 44* | 50*
O=C(N/N=C/c1cc(Br)cc(Cl)c1O)c1ccc2c(c1)OCO2 | 9 | 57* | 89* | -3 | 43* | 31* | 57*
O=C(O/N=C1/CCSc2ccccc21)c1ccc(F)cc1 | -38 | 25 | . | 23 | 26 | . | .
Cc1ccc(NC(=O)C2CC2C)cc1S(=O)(=O)N1CCOCC1 (centres undefined) | 9 | 23 | -10 | 11 | 10 | . | .
CCC(CC)C(=O)Nc1c(C(=O)N2CCN(c3ccccc3)CC2)oc2ccccc12 | 7 | 51* | 9 | 39 | 28 | . | 42*
COc1ccc(/C=C/c2cc(C(=O)O)c3ccccc3n2)cc1 | 12 | 33 | 20 | 15 | 26 | . | .
COc1ccccc1C(CNC(=O)c1ccc(NS(=O)(=O)c2ccc3c(c2)OCCO3)cc1)N(C)C (centres undefined) | 13 | 10 | -6 | 16 | -2 | . | .
O=C(c1ccccc1)N1N=C(c2cccs2)CC1c1ccccc1O (centres undefined) | 15 | 57* | -11 | 12 | 14 | . | 43*
CCCCOCCCN1CC(=O)N2[C@@H](Cc3c([nH]c4ccccc34)C2(C)C)C1=O | -14 | 25 | 7 | 23 | 6 | . | .
Cc1ccc2cc3cc(C(=O)N4CC(C)CC(C)C4)oc3nc2c1 (centres undefined) | -7 | 53* | 8 | 38 | 48* | 39* | 60*
COc1cccc(OCc2cc(C(=O)N3CCN(C)C(c4ccccc4)C3)no2)c1 (centres undefined) | 21 | 53* | -1 | 39 | 41* | 50* | 48*
Cc1ccc(C2CC(c3cccs3)=NN2C(=O)CCl)cc1 (centres undefined) | 31 | 64* | 10 | 25 | 35 | . | -29
CC(C)(C)c1nn(-c2ccccc2)c2[nH]c(=O)c(C=O)cc12 | 25 | 80* | 4 | -23 | 72* | 91* | -44
N/C(=N\OC(=O)c1cc(Br)ccc1Cl)c1ccccn1 | -1 | 62* | 3 | 27 | 45* | 65* | 45*
CCOC(=O)C1CCN(C(=O)c2ccc(OC)cc2OC)CC1 | 4 | -2 | -6 | -8 | -3 | . | .
Cc1ccc(NC(=O)COc2cccc(-n3cnnn3)c2)cc1S(=O)(=O)N1CCOCC1 | 14 | 0 | . | -10 | 7 | . | .
Cc1noc(C)c1NC(=O)N(C)C[C@H]1Oc2ccc(NC(=O)c3ccncc3)cc2C(=O)N([C@H](C)CO)C[C@@H]1C | 0 | 12 | . | 3 | 1 | . | .

Assay outcomes: PubChem BioAssay, several laboratories
